Among the data in PubChem BioAssay (NCI) are growth inhibition values, retold here.

The structures appear in SMILES notation. About 79,000 compounds went through this panel and 15% of them were active in at least one assay; those are over-represented in the sample as a whole. A number with no mark means an inactive call. Active and inactive are the calls of the source. Cut-off read from the data, not from the text of the source: active = growth inhibition above about 70%; inactive = the rest.

The nature of experiment [1]: NCI Yeast Anticancer Drug Screen. Data for the rad50 strain (AID 155).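 Note: 0% = growth of vehicle-only cultures of the same strain.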 Particulars: S. cerevisiae rad50 strain growth inhibition, stronger effect = higher value. The essentials:
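Compounds were tested on a yeast strain with an engineered DNA damage repair alteration; the reported value is growth inhibition normalised to vehicle treatment.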

Experiment [2] in a line: NCI Yeast Anticancer Drug Screen. Data for the mec2-1 strain (AID 157). Particulars: S. cerevisiae mec2-1 strain, stronger effect = higher value. The method in brief: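 Yeast mec2-1 mutant treated with compound. Readout: growth inhibition vs vehicle controls.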
Experiment [3] is described as follows: NCI Yeast Anticancer Drug Screen. Data for the sgs1 mgt1 strain (AID 161).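 Note: 0% = growth of cultures given vehicle only.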 Particulars: S. cerevisiae sgs1 mgt1 strain, stronger effect = higher value. The essentials: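 Mutant yeast exposed to compound; growth scored against vehicle-only wells.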
The nature of experiment [4]: NCI Yeast Anticancer Drug Screen. Data for the cln2 rad14 strain (AID 165).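 Note: 0% = growth equal to vehicle treated cultures.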 Particulars: S. cerevisiae cln2 rad14 strain, stronger effect = higher value. The essentials:
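cln2 rad14 yeast strain; compound exposure; growth inhibition read vs vehicle controls.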

The nature of experiment [5]: NCI Yeast Anticancer Drug Screen. Data for the bub3 strain (AID 167). The settings on record: S. cerevisiae bub3 mutant strain, stronger effect = higher value. The method in brief: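 Growth of a checkpoint-deficient yeast mutant is measured after compound exposure. Values represent inhibition relative to vehicle.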
Experiment [6] is described as follows: NCI Yeast Anticancer Drug Screen. Data for the mlh1 rad18 strain (AID 175). Particulars: S. cerevisiae mlh1 rad18 strain growth inhibition, stronger effect = higher value. The essentials: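 Yeast w/ defined DNA-repair lesions; compound exposure; growth vs vehicle controls → % inhibition.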
Setting [7] is: at 5.0 µM (retest, dose inferred, filed as 0.5).
The mark [8] stands for this setting: at 50.0 µM (retest, dose inferred, filed as 5.0).

On to `O=C1CCC(Cc2ccc(Br)cc2)C(=O)N1` (stereo not given), for which the growth inhibition in experiment [1] (setting [7]) was -4%; in experiment [1] (setting [8]) it was 7%; in experiment [1] (at 50.0 µM) it was -11.7%; in experiment [2] (setting [7]), -4%; in experiment [2] (setting [8]), 1%; in experiment [2] (at 50.0 µM), 7.2%. Moreover, the growth inhibition in experiment [3] (setting [7]) is 19%; in experiment [3] (setting [8]) it was 96% (active); in experiment [3] (at 50.0 µM), 93.7% (active); in experiment [4] (setting [7]) it was -3%; in experiment [4] (setting [8]), 3%; in experiment [4] (at 50.0 µM) it was -77.2%. The growth inhibition in experiment [5] (setting [7]) is -6%; in experiment [5] (setting [8]), -1%; in experiment [5] (at 50.0 µM), -54%; in experiment [6] (setting [7]), -6%; in experiment [6] (setting [8]), 5%; in experiment [6] (at 50.0 µM), -2.1%.
Consider `O=C(Nc1cc(Cl)ccc1Cl)Nc1ccc(Cl)cc1C(=O)c1ccccc1`, for which the growth inhibition in experiment [1] (setting [7]) is 98% (active); in experiment [1] (setting [8]) it was 99% (active); in experiment [1] (at 50.0 µM), 84.9% (active); in experiment [2] (setting [7]), 97% (active); in experiment [2] (setting [8]) it was 98% (active); in experiment [2] (at 50.0 µM), 91.6% (active). Moreover, the growth inhibition is 27% in experiment [3] (setting [7]); 95% (active) in experiment [3] (setting [8]); 88.9% (active) in experiment [3] (at 50.0 µM); 73% (active) in experiment [4] (setting [7]); 92% (active) in experiment [4] (setting [8]); 88% (active) in experiment [4] (at 50.0 µM). Moreover, the growth inhibition is 71% (active) in experiment [5] (setting [7]); 87% (active) in experiment [5] (setting [8]); 79.3% (active) in experiment [5] (at 50.0 µM); 100% (active) in experiment [6] (setting [7]); 99% (active) in experiment [6] (setting [8]); 88.2% (active) in experiment [6] (at 50.0 µM).
Turning to `CCOC(=O)C1=C(C)NC(=O)NC1c1coc2cc(C)cc(C)c2c1=O` (stereo not given), the growth inhibition in experiment [1] (setting [7]) is -1%; in experiment [1] (setting [8]) it was 10%; in experiment [1] (at 50.0 µM), 12.4%; in experiment [2] (setting [7]) it was -2%; in experiment [2] (setting [8]), 15%; in experiment [2] (at 50.0 µM), -5%. Moreover, the growth inhibition in experiment [3] (setting [7]) is 3%; in experiment [3] (setting [8]), 14%; in experiment [3] (at 50.0 µM), -2.5%; in experiment [4] (setting [7]), 20%; in experiment [4] (setting [8]), 5%; in experiment [4] (at 50.0 µM) it was 52.2%. Further, the growth inhibition in experiment [5] (setting [7]) was 14%; in experiment [5] (setting [8]), -4%; in experiment [5] (at 50.0 µM) it was -15.8%; in experiment [6] (setting [7]) it was 0%; in experiment [6] (setting [8]), 1%; in experiment [6] (at 50.0 µM), -7.1%.
`COC(=O)C1(C)CCCC2(C)C3CCC4CC3(C=C4CO)CCC12` (stereo not given): the growth inhibition was 32% in experiment [1] (setting [7]); 96% (active) in experiment [1] (setting [8]); 53% in experiment [1] (at 50.0 µM); 24% in experiment [2] (setting [7]); 98% (active) in experiment [2] (setting [8]); 43.1% in experiment [2] (at 50.0 µM). Further, the growth inhibition in experiment [3] (setting [7]) was 35%; in experiment [3] (setting [8]), 99% (active); in experiment [3] (at 50.0 µM), 86.5% (active); in experiment [4] (setting [7]), 36%; in experiment [4] (setting [8]) it was 91% (active); in experiment [4] (at 50.0 µM), 73.5% (active). For the same compound, the growth inhibition in experiment [5] (setting [7]) is 24%; in experiment [5] (setting [8]) it was 98% (active); in experiment [5] (at 50.0 µM), 80.7% (active); in experiment [6] (setting [7]), 41%; in experiment [6] (setting [8]), 98% (active); in experiment [6] (at 50.0 µM), 50.4%.
With `CS(=O)(=O)OCCN(CCOS(C)(=O)=O)c1ccc(C=Nc2cc(Br)c(O)c(Br)c2)c(Cl)c1`, the growth inhibition is 3% in experiment [1] (setting [7]); 70% (active) in experiment [1] (setting [8]); 67.7% in experiment [1] (at 50.0 µM); 29% in experiment [2] (setting [7]); 39% in experiment [2] (setting [8]); 36.8% in experiment [2] (at 50.0 µM). Besides, the growth inhibition in experiment [3] (setting [7]) is 3%; in experiment [3] (setting [8]), 80% (active); in experiment [3] (at 50.0 µM) it was 82.5% (active); in experiment [4] (setting [7]), 5%; in experiment [4] (setting [8]) it was 45%; in experiment [4] (at 50.0 µM), 10.2%. The growth inhibition in experiment [5] (setting [7]) is -3%; in experiment [5] (setting [8]), 96% (active); in experiment [5] (at 50.0 µM), 40.3%; in experiment [6] (setting [7]), 8%; in experiment [6] (setting [8]), 91% (active); in experiment [6] (at 50.0 µM) it was 85.8% (active).
